Values joined by “and” are separate entries in the source; they are usually repeats but may differ in a detail not shown here. Equal entries are not always repeated. About 79,000 compounds went through this panel and 15% of them were active in at least one assay; those are over-represented in the sample as a whole. Active and inactive are the calls of the source. No stated cut-off is given here; in the data, active means growth inhibition above about 70%; inactive means the rest.
Columns and labels:
[1] = NCI Yeast Anticancer Drug Screen. Data for the rad50 strain (AID 155);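 further: 0% = growth of vehicle-only cultures of the same strain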; conditions: S. cerevisiae rad50 strain growth inhibition; at 50.0 µM; stronger effect = higher value
In short: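 Yeast carrying a defined DNA repair defect were exposed to test compounds, and growth was compared with vehicle-treated controls to give percent inhibition.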

[2] = NCI Yeast Anticancer Drug Screen. Data for the mec2-1 strain (AID 157); conditions: S. cerevisiae mec2-1 strain, at 50.0 µM, stronger effect = higher value
In short: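 Strain: mec2-1 (DNA repair/cell cycle alteration). Compound exposure, then growth measured; inhibition expressed relative to vehicle.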

[3] = NCI Yeast Anticancer Drug Screen. Data for the sgs1 mgt1 strain (AID 161);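 further: 0% = growth of cultures given vehicle only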; conditions: S. cerevisiae sgs1 mgt1 strain, at 50.0 µM, stronger effect = higher value
In short: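 Inhibition of yeast growth, normalised to vehicle-treated controls, is reported for a strain bearing genetic alterations in DNA damage repair.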

[4] = NCI Yeast Anticancer Drug Screen. Data for the cln2 rad14 strain (AID 165);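 further: 0% = growth equal to vehicle treated cultures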; conditions: S. cerevisiae cln2 rad14 strain, at 50.0 µM, stronger effect = higher value
In short: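 Compounds are applied to the cln2 rad14 yeast strain, and growth is then compared with that of vehicle-treated cultures to give inhibition.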

[5] = NCI Yeast Anticancer Drug Screen. Data for the bub3 strain (AID 167); conditions: S. cerevisiae bub3 mutant strain, at 50.0 µM, stronger effect = higher value
In short: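 Compounds were applied to a genetically altered yeast strain carrying a cell-cycle control defect. Growth inhibition was scored against vehicle-treated controls.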

[6] = NCI Yeast Anticancer Drug Screen. Data for the mlh1 rad18 strain (AID 175); conditions: S. cerevisiae mlh1 rad18 strain growth inhibition; at 50.0 µM; stronger effect = higher value
In short: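 Read-out is yeast growth inhibition, calculated against vehicle-only controls. The compound was applied to a strain engineered with DNA damage repair alterations.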

Measured: growth inhibition

CC(=S)N=Cc1c(O)[nH]c(=O)[nH]c1=O
inactive: [1] -6.2% | [2] -6.8% | [3] -10.2% | [4] 21.6% | [5] -7.55% | [6] 9.55%

CNP1(NC)=NP(N(C)C)(N(C)C)=NP(N(C)C)(N(C)C)=N1
inactive: [1] -15.9% | [2] 0.45% | [3] -3% | [4] -19.4% | [5] 11.6% | [6] 13.2%

CCCC(C)c1ccc(SOO)cc1.[Fe] (centres undefined)
inactive: [1] 19.9% | [2] 4.05% | [3] -13.7% | [4] -17.5% | [5] 8.5% | [6] -6.6%

CC1CCC2N(C1)CC1C3(O)CC45OC6(O)C(O)CCC4(C)C6CCC5C3(O)CC(O)C1(O)C2(C)O (centres undefined)
inactive: [1] -19.9% and -2.1% | [2] -17.9% and -31.1% | [3] -2.9% and -17.4% | [4] -21.6% and 9.15% | [5] -31.2% and -0.4% | [6] 6.5% and -15.3%

CC(=O)Nc1ccc(NN=O)cn1
inactive: [1] 40.9% | [2] 4.7% | [3] -15.9% | [4] -7.95% | [5] -37.8% | [6] 12.2%

COc1ccc2c(c1O)-c1cc(O)cc3c1C(C2)NCC3 (centres undefined)
inactive: [1] 13.7% | [2] 21.8% | [3] -12.5% | [4] 7.25% | [5] 8.65% | [6] 30.9%

C=C(C(=O)OC1CC2CCC(C1)[N+]2(C)[O-])c1ccccc1 (centres undefined)
inactive: [1] 7.4% | [2] -6% | [3] -19.4% | [4] -2.95% | [5] 3.1% | [6] -23.3%

C=CC[As](=O)(O)c1ccccc1Cl
active: [1] 96% | [2] 99.5% | [3] 99.5% | [4] 84.2% | [5] 98.3% | [6] 99%

Nc1n[nH]c(CCc2nc(N)n[nH]2)n1
inactive: [1] 22.8% | [2] -12.2% | [3] -18.1% | [4] 7.65% | [5] 11.6% | [6] 4.9%

CC(COC(=O)NCc1ccc(Cl)cc1Cl)OC(N)=O (centres undefined)
inactive: [1] 2.6% | [2] 0.35% | [3] 4.25% | [4] -12.8% | [5] -5% | [6] -8.65%

COc1ccc(NC2Oc3cc4c(cc3C(c3cc(OC)c(OC)c(OC)c3)C2C)OCO4)cc1 (centres undefined)
inactive: [1] -1.25% | [2] 18.9% | [3] 25.3% | [4] -13.2% | [5] 17.1% | [6] 12%

Oc1ccc(CCNCc2cc3c(cc2Br)OCO3)cc1
inactive: [1] 18.7% | [2] 12% | [3] -11.1% | [4] 1.2% | [5] 32.9% | [6] 21.9%

c1ccc(C[n+]2ccc(-c3ccccc3)cc2)cc1
inactive: [1] -5.75% | [2] 5.5% | [3] -0.35% | [4] -7.25% | [5] -7.15% | [6] -19.5%

CC(Cc1ccc(O)cc1)NCC(O)c1ccc(O)c(O)c1 (centres undefined)
inactive: [1] 10.6% | [2] 15.3% | [3] 3.4% | [4] 0.55% | [5] -7.45% | [6] 22.9%

COC(=O)C1C(OC(=O)C(Cl)(c2ccccc2)c2ccccc2)CC2CCC1N2C (centres undefined)
inactive: [1] -5.25% | [2] -6.35% | [3] -19.6% | [4] 7.65% | [5] -21.1% | [6] -6.9%

Cc1cccc(C)c1CCl
inactive: [1] -1.45% and 23.5% | [2] -9.75% and -12.8% | [3] -8.15% and -4.3% | [4] 12.9% and -38.5% | [5] 9.65% and -1.35% | [6] 6.95% and 20.7%

CC1(C)[C@@H]2CC[C@@]1(C)CN(CCC[N+](C)(C)C)C2
inactive: [1] 15.4% | [2] -11.8% | [3] -30.6% | [4] -5.55% | [5] -19.4% | [6] -2.35%

CCCP(=S)(CCC)P(=S)(CCC)CCC
inactive: [1] 5.4% | [2] 19.4% | [3] 20.9% | [4] -2.75% | [5] 18% | [6] 20.9%

COc1ccc(C[As+](c2ccccc2)(c2ccccc2)c2ccccc2)cc1
active: [1] 97.8% | [2] 98.3% | [3] 97.4% | [4] 97% | [5] 93% | [6] 97.2%

— PubChem BioAssay (NCI)
